Test results reported in article PMC4552634, “A New Set of Chemical Starting Points with Plasmodium falciparum Transmission-Blocking Potential for Antimalarial Drug Discovery” (PLoS ONE, 2015).
Where two headings read alike, the source gives them in different places. In all, about 13,000 compounds went through this assay and about 3,200 (25%) showed an effect of 50% or more. The list shows a part of the results.

Test system: P. falciparum stage V gametocytes
Set-up: BacTiter-Glo ATP luminescence viability of purified stage V gametocytes in 384-well plates, per cent inhibition versus DMSO
Details: 48 h, 5 µM, inhibitor

| SMILES | % Inhibition | % Inhibition (% Inhibition) |
| --- | --- | --- |
| Cc1cc(C)c(NC(=O)NC2CCN(CCCCCNC(=O)/C=C/c3ccc(Cl)c(Cl)c3)CC2)c(C)c1 [TCMDC-135717] | -32.07% | – |
| Nc1ncnc2nc(-c3ccc(F)cc3)cc(-c3ccc(NC(=O)c4ccccc4)cc3)c12 [TCMDC-134854] | -13.72% | – |
| CC(=O)Nc1ncc(C(=O)Nc2cccc(-c3ccc(-c4nc5ccccc5[nH]4)cc3)c2)s1 [TCMDC-136917] | 7.51% | – |
| CN1CCN(CCCN(Cc2ccc(-c3ccc(CNCc4ccc5c(c4)OCO5)cc3)cc2)C(=O)CCC2CCCC2)CC1 [TCMDC-140561] | 102.2% | – |
| COc1ccc2nccc([C@@H](O)CN3CCC(NCc4nc5c(cc4Cl)SCC(=O)N5)C(F)C3)c2c1 (some centres unmarked) [TCMDC-141717] | – | 2.766% |
| CCNc1cc(C)nc(Nc2ccc(NC(=O)Cc3ccc(OC)cc3)cc2)n1 [TCMDC-124983] | 15.74% | – |
| COc1ccc(CNCc2ccc(F)cc2)cc1-c1ccc(S(=O)(=O)NCCN2CCCC2)cc1 [TCMDC-132294] | 108.8% | – |
| CN(C)c1cccc(NC(=O)NC2N=C(c3ccccc3)c3ccccc3N(CC(=O)N(C)c3ccccc3)C2=O)c1 (stereo not drawn) [TCMDC-131985] | 33.13% | – |
| C[C@H](Cc1ccc(S(=O)(=O)c2ccc(C[C@@H](C)NC[C@H](O)c3cccc(Cl)c3)cc2)cc1)NC[C@H](O)c1cccc(Cl)c1 [TCMDC-131561] | 74.46% | – |
| N#Cc1cccc(NC(=O)Nc2ccc(-c3csc(-c4nc5ccccc5[nH]4)c3)cc2)c1 [TCMDC-133188] | 30.15% | – |
| O=C(/C=C/c1ccc(Cl)c(Cl)c1)NCCCCCN1CCC(CCNC(=O)c2snnc2-c2ccccc2)CC1 [TCMDC-140007] | -18.32% | – |
| O=C(NCc1cccnc1)C(c1cc2ccccc2o1)N1CCN(C(c2ccccc2)c2ccccc2)CC1 (stereo not drawn) [TCMDC-141023] | 15.45% | – |
| COc1ccccc1/C=C/C(=O)N(C)C1CCN(CCCCCNC(=O)/C=C/c2ccc(Cl)c(Cl)c2)C1 (centres unmarked) [TCMDC-139996] | 13.3% | – |
| c1nc2nc3c(c(Nc4ccc5c(c4)CCC5)n2n1)CCC3 [TCMDC-123573] | -7.89% | – |
| CN(Cc1ccc(NC(=O)NC2CCN(C(=O)/C=C/c3ccc(Cl)c(Cl)c3)CC2)cc1)C1CCOCC1 [TCMDC-140523] | 15.53% | – |
| CCN(CC)CCCC(C)Nc1cc(C)nc2cc(Cl)ccc12 (centres unmarked) [TCMDC-124246] | 33.92% | – |
| COc1cc(Cc2cnc(N)nc2N)cc(OCCNC(=O)OCc2ccccc2)c1OC [TCMDC-138056] | -17.39% | – |
| CC(=O)Nc1nc(C(=O)Nc2ccc(-c3ccc(-c4nc5ccc(F)cc5[nH]4)cc3)cc2)cs1 [TCMDC-136779] | 1.328% | – |
| Cc1nc(N)nc(N)c1-c1ccc(Cl)c(Cl)c1 [TCMDC-123931] | 6.997% | – |
| Cn1cncc1C(=O)Nc1ccc(-c2ccc(-c3nc4ccc(C(F)(F)F)cc4[nH]3)cc2)cc1 [TCMDC-137065] | -63.66% | – |
| Oc1ccc(-c2ccccc2)cc1CN1CCCCC1 [TCMDC-125510] | 85.49% | – |
| CCN1CCN(c2cc(C)c3cc(NC(=O)c4cccc(OC)c4)ccc3n2)CC1 [TCMDC-125573] | 10.75% | – |
| O=C(NCCN1CCOCC1)c1ccc(N2CCC(Oc3ccc4ccccc4c3)CC2)nc1 [TCMDC-134400] | 19.81% | – |

| SMILES | % Inhibition | % Inhibition (% Inhibition) |
| --- | --- | --- |
| Cc1sc2ccc(Cl)cc2c1S(=O)(=O)Nc1ccc2nccc(N3CC(C)NC(C)C3)c2c1 (stereo not drawn) [TCMDC-139550] | 20.27% | – |
| CCN(CCCN1CCCCC1)c1nc(C)cc(Nc2ccc(Cl)cc2)n1 [TCMDC-137045] | 21.21% | – |
| COc1cc2nc(N3CCC(CNC(=O)c4ccc(-c5ccc(-c6noc(C)n6)cc5)cc4)CC3)nc(N)c2cc1OC [TCMDC-138754] | 115% | – |
| O=C(Nc1ccccc1F)NC1CCN(c2ccnc(Nc3ccc(F)cc3)n2)CC1 [TCMDC-133632] | -30.06% | – |
| CC(=O)Nc1ccc2[nH]cc(C3CCN(CC4CCN(C(=O)/C=C/c5ccc(Cl)c(Cl)c5)CC4)CC3)c2c1 [TCMDC-139853] | 21.75% | – |
| CC(C)(C)c1ccc(NC(=O)c2ccc(CN3CCCN(Cc4ccc(F)cc4)CC3)cc2)cc1 [TCMDC-136435] | -15.47% | – |
| O=C(O)C(F)(F)F.c1ccc(CNCc2cccc(-c3ccc(-c4nc5ccccc5[nH]4)s3)c2)cc1 [TCMDC-132714] | 15.98% | – |
| CCCCN1CCN(CCCNc2c3ccccc3nc3ccccc23)CC1 [TCMDC-137572] | 99.41% | – |
| CCOC(=O)NC1=NC(C)(C)N(OCCCOc2cc(Cl)c(Cl)cc2Cl)C(N)=N1 [TCMDC-131741] | -6.814% | – |
| COc1ccc2nccc([C@H](O)CN3CCC(NCc4cc(C)c5c(c4)OCCO5)CC3)c2n1 [TCMDC-136075] | 22.49% | – |
| CCNc1cc(C(=O)N[C@@H](Cc2ccccc2)[C@H](O)CN[C@H]2CCc3ccccc32)cc(N2CCCC2=O)c1 [TCMDC-138917] | 52.85% | – |
| CCOc1ccc(NC(=O)c2cn3nc(-c4ccc(OCC)cc4)cc3nc2C2CCNCC2)cc1 [TCMDC-125277] | 105.9% | – |
| O=C(Nc1ccc(Cl)cc1)Nc1ccc(-c2csc(-c3nc4ccccc4[nH]3)c2)cc1 [TCMDC-133174] | 10.18% | – |
| O=C(/C=C/c1ccc(C(F)(F)F)cc1)N1CCc2cc3nccc(N4CCN5CCC[C@H]5C4)c3cc21 [TCMDC-140045] | 20.84% | – |
| c1ccc(CNc2nc(NCCN3CCCCC3)nc3ccccc23)cc1 [TCMDC-137554] | 18.64% | – |
| Cn1nccc1C(=O)NCCNCc1ccc(-c2cccc(-c3nc4cc(C(F)(F)F)ccc4[nH]3)c2)cc1.O=C(O)C(F)(F)F [TCMDC-133006] | -36.49% | – |
| CC(C)N1CCN(c2ccc(OCCCCN3CCN(c4cccc(Cl)c4Cl)CC3)cc2Cl)CC1 [TCMDC-136639] | -87.47% | – |
| Cn1c(CN2CCC(N3CCc4cc(NC(=O)c5ccco5)ccc43)C2)cc2ccccc21 (stereo not drawn) [TCMDC-135073] | 32.96% | – |
| Cc1cccc2[nH]c(-c3ccc(-c4cccc(NC(=O)CCc5cnc[nH]5)c4)cc3)nc12 [TCMDC-132153] | 72.28% | – |
| c1csc(-c2ccc3c(c2)CC(NCc2c[nH]c4cnccc24)C3)c1 (centres unmarked) [TCMDC-134833] | 42.25% | – |
| CC1CN(c2cnn(Cc3cccc(NC(=O)Nc4cccc(C(F)(F)F)c4)c3)c(=O)c2Cl)CC(C)N1 (stereo not drawn) [TCMDC-141933] | -18.84% | – |
| COc1ccccc1CNC(=O)c1nn(-c2ccc(Cl)cc2)c(=O)c2ccccc12 [TCMDC-125601] | -3.161% | – |
| CNC(=O)Cc1ccc(C(=O)Nc2cccc(-c3cccc(-c4nc5ccc(C(F)(F)F)cc5[nH]4)c3)c2)cc1 [TCMDC-137074] | 50.29% | – |

| SMILES | % Inhibition | % Inhibition (% Inhibition) |
| --- | --- | --- |
| CCN(CC)S(=O)(=O)n1ncc2c3c(N)nc(N)nc3ccc21 [TCMDC-137302] | -23.31% | – |
| c1ccc(CCNc2ncnc3c2[nH]c2ccccc23)cc1 [TCMDC-124578] | -4.873% | – |
| CC1(C)CCC(C)(C)c2c1ccc(C1CCN(CCCCNC(=O)c3ccc(-c4ccc(Cl)cc4)cc3)CC1)c2O [TCMDC-135483] | 86.31% | – |
| Cc1ccccc1C1CCN(C2CCC(NC(=O)c3cc(-c4ccccc4)oc3C)CC2)CC1 (stereo not drawn) [TCMDC-134112] | -36.13% | – |
| Cc1nc(-c2ccc(C(F)(F)F)cn2)sc1C(=O)N1CCc2cc3nccc(N4CCN5CCC[C@H]5C4)c3cc21 [TCMDC-140330] | -2.363% | – |
| CCC(CC)(CCC#N)CN(C[C@@H](O)[C@H](Cc1ccccc1)NC(=O)OC(C)(C)C)S(=O)(=O)c1ccc(OC)cc1 [TCMDC-138270] | 4.425% | – |
| OC(CNC12CC3CC(CC(C3)C1)C2)c1cccc(C(F)(F)F)c1 (centres unmarked) [TCMDC-131509] | -56.01% | – |
| CCc1ccc(CN2CCC(NC(=O)c3ccc(-c4ccc(N(C)C)cc4)s3)CC2)cc1 [TCMDC-134344] | -78.7% | – |
| CC[C@H]1CN2CC[C@H]1C[C@H]2[C@H](O)c1cc(-c2cccc(F)c2)nc2ccc(OC)cc12 [TCMDC-141194] | 63.72% | – |
| O=C(Nc1cccc(Cl)c1)N[C@H]1CCN(Cc2ccc(OCCCN3CCCCC3)cc2)C1 [TCMDC-141788] | 103.5% | – |
| COc1ccc(-c2cccc(NC(=O)c3cccc(Cl)c3)c2)cc1CN(C)CCN(C)C [TCMDC-132616] | 105.4% | – |
| COc1ccc(CNCc2ccccc2)cc1-c1ccc(S(=O)(=O)NCCN2CCCC2)s1 [TCMDC-132257] | 102.1% | – |
| CC1CCCCN1Cc1cccc(-c2c[nH]c3nc(NC4CCCC4)ncc23)c1 (centres unmarked) [TCMDC-133776] | -28.36% | – |
| O=c1ccc2ccc(F)c3c2n1CC3CN1CCC(NCc2cccc(-c3ccccc3F)c2)CC1 (centres unmarked) [TCMDC-134405] | -31.68% | – |
| O=C(/C=C/c1ccc(Cl)c(Cl)c1)N1CCC(CN2CCC(c3c(-c4ccccc4)[nH]c4ccccc34)CC2)CC1 [TCMDC-140653] | 54.21% | – |
| Cc1cc(N[C@@H](CC(C)C)C(=O)NCCc2ccccc2)nc(NCCc2ccc(F)cc2)n1 [TCMDC-134796] | 48.22% | – |
| COc1ccccc1C1CCN(CCCCNC(=O)c2ccc(/C=C/c3cc(Cl)cc(Cl)c3)cc2)CC1 [TCMDC-138241] | 103.9% | – |
| CCNC(=O)CCc1cccc(Br)c1 [TCMDC-137648] | 26.26% | – |
| Cc1cc(NC(=O)c2sc3ccccc3c2O)no1 [TCMDC-124522] | -1.25% | – |
| O=C(Nc1ccc(Cl)c(Cl)c1)Nc1ccc2nccc(N3CCN(Cc4ccccc4)CC3)c2c1 [TCMDC-139649] | 65.98% | – |
| CCCN(CCC)C(=O)c1cc(C(=O)N[C@@H](Cc2ccccc2)[C@H](O)CNC2CC2)cc(N2CCCCS2(=O)=O)c1 [TCMDC-138892] | 8.102% | – |
| COc1cccc(CN2CCC(C(=O)Nc3ccc(-c4nc5ccccc5[nH]4)cc3)CC2)c1 [TCMDC-124615] | -54.81% | – |
